Only some compounds are listed: those with a hit (about 17% of all), similar ones and a draw of the others.
HepG2 viability: HepG2 cytotoxicity, counter-screen for TGF-b inhibitors; HepG2 CAGA-GFP viability, ATP luminescence, 18 h; Potency, µM (doses to about 46.1 µM), for the others: at the highest dose activity change, negative = cytotoxicity, actives largely listed as cytotoxic; 410,000 compounds, 0.76% hits
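HepG2 CAGA-GFP cells (1000/well, DMEM with 1% FBS) received compound, then TGF-beta at 500 pg/mL final, and were incubated 18 hours at 37 degrees C. Viability was read by CellTiter-Glo luminescence. Media-only wells were set as complete cell-killing and DMSO as no toxicity.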
DT40 TDP1 no CPT: qHTS for Inhibitors of human tyrosyl-DNA phosphodiesterase 1 (TDP1): qHTS in cells in absence of CPT; DT40 Tdp1-/- hTDP1 cells, no CPT, ATP luminescence, 48 h; Potency, µM (titrated, usually from 46.2 µM), for the others: top-dose activity change, negative = growth inhibition, usual class: inhibitors; 420,000 compounds, 15% hits; note: % is set by controls: 0 for no effect and ±100 for the full control effect; nearly all actives have a fitted effect of over 55% in size
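DT40 Tdp1-/-;hTDP1 cells, no CPT (DMSO vehicle only), 400 cells/well; compounds pin-transferred; ≥48 hr, 37 °C; CellTiter-Glo 30 min RT dark, luminescence read.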
S2 tox: cell viability loss in ATXN counter-screen | S2 cells (HEK-293 line with an ATXN2-luciferase reporter) viability, CellTiter-Fluor protease fluorescence, 24 h | Potency, µM (highest dose often 56.7 µM), actives largely listed as cytotoxic | 400,000 compounds, 0.49% hits; note: nearly all actives have a fitted effect of over 40% in size
TGFb inhibitor: inhibitors of TGF-b signaling | 410,000 compounds, 1.2% hits | AID 588855 | Potency, µM (doses to about 46.1 µM), for the others: at the top dose activity, negative = inhibition, most hits filed as inhibitors | HepG2 CAGA-GFP TGF-b/SMAD3 reporter, GFP fluorescence, 18 h; TGF-beta stimulated, 500 pg/mL final; note: % is set by controls: 0 for no effect and ±100 for the full control effect; nearly all actives have a fitted effect of over 65% in size
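HEPG2 CAGA-GFP reporter cells (1000/well, DMEM with 1% FBS) received compounds, then recombinant TGF-beta at 500 pg/mL final for 18 hours at 37 degrees C. Per-cell GFP summed per well was normalised to unstimulated and stimulated DMSO controls before curve fitting.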
DT40 TDP1 CPT: growth inhibition of DT40 Tdp1-/-;hTDP1 cells with camptothecin (screen for TDP1 inhibitors) | chicken DT40 Tdp1-/-;hTDP1 cells + 20 nM CPT, ATP luminescence, 48 h | Potency, µM (titrated, usually from 46.2 µM), without a hit: at the top dose activity change, negative = growth inhibition, hits mostly inhibitors | 420,000 compounds, 12% hits | AID 686979; note: % is set by controls: 0 for no effect and ±100 for the full control effect; nearly all actives have a fitted effect of over 55% in size
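Chicken DT40 Tdp1-/- cells complemented with human TDP1, 400 cells/well, exposed to compounds plus 20 nM camptothecin for at least 48 h at 37 C; viability read as ATP content by CellTiter-Glo luminescence.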
ATXN2 expr inh: inhibitors of ATXN2 expression; AID 1745845; HEK-293 ATXN2-luciferase reporter, luminescence, 24 h; 360,000 compounds, 0.72% hits; Potency, µM (highest dose often 57 µM), inactives show at the highest dose activity change, negative = inhibition, most hits filed as inhibitors; note: % is set by controls: 0 for no effect and ±100 for the full control effect; nearly all actives have a fitted effect of over 55% in size
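qHTS (up to 57 uM final) was run with 24 h compound exposure of reporter cells at 37 °C. Each well was multiplexed: SteadyGlo luminescence measured ATXN2-luciferase expression after a fluorogenic Gly-Phe-AFC viability readout (25 uM final).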
An asterisk follows results filed as active; i = inactive; u = inconclusive; x = no result given; [ ] = dose if it differs, or a comment. Calls come from the whole dose curve; as a rule, active = well fitted curve in the direction sought with a large enough effect; inconclusive = small, poorly fitted or top-dose-only effect, or another doubt; inactive = no such curve, though single readings can be large; an effect the other way counts as inactive or inconclusive. Potency is the fitted concentration of half-maximal effect.

SMILES	HepG2 viability	DT40 TDP1 no CPT	S2 tox	TGFb inhibitor	DT40 TDP1 CPT	ATXN2 expr inh
Cc1cc2nc(C3CCCCC3)c(CC(C)(C)C)n2c(C)c1Br	-42%	u	i	5%	u	7%
COc1ccc(NC(=O)CCCn2c(=O)c3cccn3c3ccccc32)c(OC)c1	-18%	10µM*	x	-23%	13µM*	x
COc1ccc2nc(NC(=O)c3nc(S(=O)(=O)Cc4ccccc4F)ncc3Cl)sc2c1	-99%	1.5µM*	x	u	0.92µM*	x
COc1cc(C(=O)Oc2c(CN3CCOCC3)cc(Cl)c3cccnc23)cc(OC)c1OC	-88%	5.2µM*	1.6µM*	4µM*	2.6µM*	1.6µM*
CC1(C)Cc2ccccc2-c2nc3ccccc3c(=O)n21	-6%	12µM*	i	7%	u	3%
CCOc1cc(CN2CCSCC2)ccc1O	-6%	u	i	-16%	-11%	3%
Cc1cc(/C=N/n2c(COc3ccccc3C)nc3ccccc3c2=O)c(O)c([N+](=O)[O-])c1	0%	13µM*	u	-15%	18µM*	u
Cc1ccc(CSc2nc3cc(C(=O)NC4CCCC4)ccc3c(=O)n2Cc2ccccc2)cc1	-5%	u	x	3%	u	x
COc1ccc(C#Cc2ccc3c(c2)c(=O)c2ccccc2n3C)cc1	-13%	18µM*	i	1%	u	7%
CC(C)C(NCC(=O)Nc1ccccc1C(=O)NC1CC1)c1ccccc1 (stereo unspecified)	0%	u	i	6%	16µM*	-2%
COc1ccc(-c2nnc(SCCOc3ccccc3C)o2)cc1OC	-15%	18µM*	i	0%	u	-3%
CCCc1nc2c(C)cc(Br)cn2c1Cc1ccc(C)cc1	-25%	u	x	u	u	u
COc1ccc(-c2noc(N(c3ccc(F)c(Cl)c3)c3nc(-c4ccc(OC)c(OC)c4)no3)n2)cc1OC	-13%	-10%	i	4%	1%	-6%
CCCCOC(=O)c1ccc(NC(=O)COC(=O)CSc2nc(C)cc(C)n2)cc1	1%	-7%	u	0%	15%	22%
CCc1sc(C(=O)Nc2ccc(N3CCOCC3)cc2)cc1C	-3%	u	i	17%	21µM*	-9%
CCCS(=O)(=O)NCc1c(C)ncc2c1CCN(C(=O)c1c(F)ccc(F)c1F)C2	x	0%	u	x	4%[9.04 µM]	x
CCC(c1nnnn1-c1ccc2c(c1)OCCO2)N1CCN(CC)CC1 (stereo unspecified)	x	-22%	i	x	8%	5%
Cc1ccc2c(c1)c(=O)c1ccccc1n2CCCC(=O)Nc1cc(Cl)ccc1C	11%	16µM*	i	-26%	u	-4%
Cc1ccc(-c2nnc(SCC(C)C)n2C)cc1	-25%	21µM*	i	10%	u	19%
Cc1ccccc1C(=O)Nc1ccccc1C(=O)NCC(C)C	3%	u	i	33%	u	-6%
Cc1cnc(-c2cc(N3CCN(C(=O)CCS(C)(=O)=O)CC3)ncc2Cl)c(C)c1	x	x	x	x	x	6%
CCOC(=O)N1CCC(N2C(=O)c3ccccc3C2Nc2cc(C)cc(C)c2)CC1 (stereo unspecified)	-10%	15µM*	i	-7%	u	-7%
O=C(Nc1cccc(Cl)c1)Nc1ccnc(-c2cccnc2)n1	-9%	21µM*	i	u	u	-31%
COc1ccc(C(=O)NCCc2cccc(Cl)c2)cc1OC1CCN(C(C)=O)CC1	-3%	u	i	11%	u	11%

Compound activity deposited in PubChem by National Center for Advancing Translational Sciences (NCATS).
